# Source: PubChem
# The list is not random: actives were taken first. Their share in the collection is about 22%.
# LmPK inh – blocks Leishmania mexicana pyruvate kinase activity; purified LmPK, Kinase-Glo ATP luminescence, 1 h; Potency, µM (doses to about 57.5 µM), hits mostly inhibitors; 290,000 tested, 0.37% active
# Target sequence (Q27686 whole entry, looked up): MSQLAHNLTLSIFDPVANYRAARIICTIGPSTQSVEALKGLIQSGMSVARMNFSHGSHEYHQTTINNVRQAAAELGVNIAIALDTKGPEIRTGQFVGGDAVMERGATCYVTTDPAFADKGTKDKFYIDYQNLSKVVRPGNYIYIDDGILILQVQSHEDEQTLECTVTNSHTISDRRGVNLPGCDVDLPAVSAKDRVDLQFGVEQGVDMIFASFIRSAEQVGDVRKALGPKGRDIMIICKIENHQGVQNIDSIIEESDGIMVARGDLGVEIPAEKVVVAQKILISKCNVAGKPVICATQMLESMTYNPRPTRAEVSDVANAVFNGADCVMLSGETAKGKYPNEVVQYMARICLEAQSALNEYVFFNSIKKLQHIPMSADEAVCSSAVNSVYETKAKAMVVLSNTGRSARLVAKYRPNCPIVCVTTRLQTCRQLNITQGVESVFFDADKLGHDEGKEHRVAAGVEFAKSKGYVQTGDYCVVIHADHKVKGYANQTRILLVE
#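 qHTS format; LmPK 0.1 nM; substrates PEP 0.5 mM and ADP 0.1 mM. One-hour room-temperature incubation, then coupled luciferase luminescence; 0.5 nM enzyme wells mark activation.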
# Pf growth 96h – inhibits malaria parasite growth, 96 h. P. falciparum luciferase reporter growth, 96 h. Potency, µM (series often up to 28.7 µM), actives largely listed as inhibitors. 320,000 tested, 6.9% active. AID 504834
#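 Parasite growth measured via integrated firefly luciferase reporter in P. falciparum. Infected erythrocytes at 2% hematocrit, 0.05% parasitemia final were treated 96 hours at 37 C under 5% CO2, and luminescence was read.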
# Cycloheximide cs – counter-screen for Shiga toxin inhibitors: cycloheximide protein synthesis inhibition. AID 2314. max response, %. cell reporter, cycloheximide protein synthesis inhibition counterscreen. 300,000 tested, 12% active; in the data active means max response mostly above about 13%, no sharp cut-off; inactive means mostly below about 14%; further: read at 38.3 µM for the half of the compounds with a filed dose
# Shiga inhibitor – inhibitors of Shiga toxin in Vero cells | Vero cells, Shiga toxin protein synthesis inhibition reporter | inhibition, % at 38.7 µM | 290,000 tested, 9.2% active | AID 2315; in the data active means inhibition mostly above about 28%, no sharp cut-off; inactive means mostly below about 43%
# Pf growth 48h – P. falciparum growth inhibition at 48 hours (one generation); Potency, µM (highest dose often 28.7 µM), hits mostly inhibitors; P. falciparum luciferase growth in erythrocytes, 48 h; 310,000 tested, 5.9% active
#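 Read-out is firefly luciferase luminescence from an integrated reporter in P. falciparum, so falling signal marks reduced parasite growth. Infected erythrocytes were at 2% hematocrit and 0.1% parasitemia (final) in Albumax-supplemented RPMI 1640.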
# Numbers stand for hits; – = inactive; ? = inconclusive; · = no result given; [ ] = dose if it differs, or a comment. Unless noted, the call rests on the fitted dose curve; in most records, active means well fitted inhibition curve with a large enough effect; inconclusive means small, poorly fitted or top-dose-only effect, or another doubt; inactive means no such curve, though single readings can be large or run the other way.
SMILES,LmPK inh,Pf growth 96h,Cycloheximide cs,Shiga inhibitor,Pf growth 48h
Cc1nn(C(=O)c2ccc3c(c2)OCO3)c(N)c1-c1ccccc1,–,–,39,76,–
CCN(Cc1cc2ccccc2[nH]c1=O)C(=O)c1cccc([N+](=O)[O-])c1,–,–,–,–,–
Cc1nn(CC(=O)Nc2ccc(S(=O)(=O)N(C)C)cc2)c(C)c1[N+](=O)[O-],–,–,–,–,–
CCOc1ccc(-c2c(C)n([O-])c3c([n+]2=O)CCCCC3)cc1,–,–[5.75 µM],–,–,–
O=C(NNC(=O)C1CC(c2cccs2)=NO1)Nc1ccccc1 (centres undefined),–,–,–,–,–
COc1ccc(C(=O)NCCOc2ccccc2Cl)c(OC)c1OC,–,–,54,99,–
Cc1cc(C)n2nc(-c3ccc(Cl)cc3)cc2n1,–,–,43,100,–
CCOc1ccc(S(=O)(=O)/N=C(\N)c2ccccc2)cc1,–,–,–,–,–
CCOc1ccccc1OCCCOc1ccc(C)cc1Cl,–,–,23,62,–
CCC(C)(C)NC(=O)Cc1ccc(Cl)cc1,–,–,24.6,–,–
Cc1cccc2[nH]c(CCNC(=O)C3CCC(=O)N(CCc4cccc(F)c4)C3)nc12 (centres undefined),–,–,–,–,–
Nc1nc(SCC(=O)Nc2ccc(F)cc2)[nH]c(=O)c1NC(=O)c1ccc(F)c(F)c1,–,–,–,–,–
COC(=O)c1cccnc1Oc1ccccc1,–,0.66µM,–,–,?
O=C(Nc1ccccc1NC(=O)c1ccccc1Cl)c1ccccc1Cl,–,15µM,–,–,?
Nc1nc(-c2ccc3c(c2)CCCC3)cs1,–,–,35.9,92.6,–
C/C(=N\NC(=O)c1ccco1)c1ccc(-c2ccccc2)cc1,–,?,23,108,?
O=C(c1noc2c1CCCC2)N1CCN(c2ccccc2)CC1,–,–,20.5,–,–
FC(F)(F)c1ccc(CN2C[C@@H]3C(c4ccc(Cl)nc4)C4(c5ccccc5)CC3(C4)[C@H]2c2ccccc2)cc1 (some centres undefined),–,?,–,–,12µM
COc1ccc(CCNC(=O)c2cc3c(=O)n4ccccc4nc3n(CCCN3CCOCC3)c2=N)cc1,–,?,–,–,?
O=C(CN1CCCCC1)Nc1cccc([N+](=O)[O-])c1,–,–,–,–,–
COC(=O)CN1C(=O)Nc2ccc(Br)cc2C1c1ccccc1 (centres undefined),–,3.7µM,–,–,–
COc1ccc(CCc2nnc(CCC(=O)NCc3ccc4ncccc4c3)o2)cc1,–,–,17,–,–
O=C(c1cc(-c2ccc(Cl)c(Cl)c2)on1)N1CCOCC1,–,?,17,45,–
CCn1ncc(N2CCOCC2)c(Cl)c1=O,–,–,–,–,–
O=c1[nH]c(/C=C/c2ccc(Cl)cc2Cl)c([N+](=O)[O-])c(=O)[nH]1,–,–,–,–,–
SMILES,LmPK inh,Pf growth 96h,Cycloheximide cs,Shiga inhibitor,Pf growth 48h
O=C(NNC(=O)c1ccc(Cl)c(Cl)c1)c1cccnc1,–,–,–,–,–
CCOc1ccc(N(CC(=O)NC2CCCCC2)C(=O)CCCC(=O)Nc2ccccn2)cc1,–,?,–,–,–
COC(=O)c1cc(C(=O)OCC(=O)NC(=O)c2ccccc2)cc([N+](=O)[O-])c1,·,–,·,·,?
COc1ccc(Nc2nc(NCCCN3CCOCC3)nc(N)c2[N+](=O)[O-])cc1,–,?,–,–,?
Cc1ccn(CCC(=O)N2CCCC(CCC(=O)NCc3ccc(F)c(F)c3)C2)n1 (centres undefined),–,12µM,–,–,–
COc1ccc2cc(C3CC(c4ccco4)=NN3S(=O)(=O)c3ccccc3)c(Cl)nc2c1 (centres undefined),–,?,–,33.0,?
Cc1c(C)n2c(SCC(=O)N3CCCCCC3)nnc2[nH]c1=O,·,?,·,·,–
C=CCSc1nc2c(c(C3CC=CCC3)c1C#N)CCC2 (centres undefined),–,8.28µM,–,–,?
CCc1cccc2c1NC(=O)[C@]21[C@@H]2C(=O)N(Cc3ccccc3)C(=O)[C@@H]2[C@@H]2CCCN21,–,–[5.75 µM],–,–,9.3µM
Cc1cc(C)c(Cn2ncn(-c3ccc(Br)cc3)c2=O)c(C)c1,–,–,–,–,–
O=C(NC(=S)Nc1ccc(NC(=O)c2ccccc2)cc1)c1ccc(F)cc1,–,6.57µM,–,–,6.57µM
COc1ccccc1CNC(=O)COC(=O)C12CC3CC(CC(O)(C3)C1)C2,·,–,·,·,–
O=C(c1ccc(N2C(=O)C3C4CC(C(Br)C4Br)C3C2=O)cc1)N1CCCCC1 (centres undefined),–,–,–,–,?
O=c1cnn(-c2ccccc2)c(-c2ccccc2)c1,–,–,23,62,–
Cc1cc2oc(C(=O)Nc3nonc3C)c(C)c2cc1Cl,–,8.28µM,–,–,–
CC1(c2ccccc2)NC(=O)N(CC(=O)Nc2nnc(C3CC3)s2)C1=O (centres undefined),–,–,–,–,–
CC(=O)[C@@]1(O)CC[C@H]2[C@H]3C[C@@H](C)C4=CC(=O)C=C[C@]4(C)[C@@]3(F)[C@@H](O)C[C@]21C,·,?,·,·,–
CCOC(=O)c1cccc(NC(=O)CSc2nnc(C)n2CC2CCCO2)c1 (centres undefined),–,–,–,–,–
COc1ccc(N2CCN(c3nc(NC(C)(C)C)nc(N4CCCCC4)n3)CC2)cc1,–,·,–,–,1.85µM
CCc1ccc(OCC(=O)Nc2ccc(S(=O)(=O)N3CCOCC3)cc2)cc1,·,–,·,·,?
COCCOC(=O)C1=C(C)NC(C)=C(C(=O)OC/C=C/c2ccccc2)C1c1cccc([N+](=O)[O-])c1 (centres undefined),·,8.5µM,–,–,11µM
C=CCn1c(=O)[nH]c2cc(C(=O)N3CC=C(c4ccccc4)CC3)ccc2c1=O,–[11.5 µM],–,–,–,–
NC(=S)N1CCCc2ccccc21,–,?,–,–,?
COCCN1C=C(C(=O)OC)C(c2cc3c(cc2Br)OCO3)C(C(=O)OC)=C1,–,?,–,–,5.86µM
CC(NCC(=O)Nc1ccccc1C(=O)NC1CC1)c1ccc(F)cc1F (centres undefined),·,–,·,·,?
SMILES,LmPK inh,Pf growth 96h,Cycloheximide cs,Shiga inhibitor,Pf growth 48h
CC(NC(=O)c1ccc(OC2CCN(C(=O)c3cccnc3)CC2)cc1)C1CC1 (centres undefined),–,12µM,–,–,–
c1ccc(Nc2nc(N3CCNCC3)nc(N3CCOCC3)n2)cc1,–,?,–,–,?
Cc1cc2cc(CNC(=O)COc3ccccc3)ccc2n1C,–,–,–,–,–
O=C(NCCc1ccccc1)c1ccccc1SCC(=O)N1CCCC1,–,–,26.8,97.3,?
Cc1nc(Br)c(Br)c(C)c1Br,–,–,–,–,–
O=C(NCc1ccccc1)c1ccc(-c2ccc(F)cc2)o1,–,·,25.2,58.9,–
CCCCOc1ccc(NC(=O)CN2CCN(C(=O)OCC)CC2)cc1,–,?,–,–,9.28µM
O=C(C1CC(c2ccc(F)cc2)=NO1)N1CCc2ccccc2C1 (centres undefined),–,–,–,–,·
CC1CN(C(=O)c2cc([N+](=O)[O-])cc([N+](=O)[O-])c2)CC(C)O1 (centres undefined),–,–,42,104,–
CCN(CCCNC(=O)Cn1cc2c(n1)CCCC2)c1cccc(C)c1,–,13.1µM,–,–,–
